Experimental data published in PubChem BioAssay.
The source made the active and inactive calls. Unless noted, no rule for the calls is given here.

Tests used:
[1] = compound effects on lung adenocarcinoma cell viability – A549, calcein-AM fluorescence, 48 h, basal, profiling panel (AID 1162); conditions: higher = more signal; also: test concentration not given here
[2] = compound effects on differentiated 3T3-L1 adipocyte viability – cell-based, 3T3-L1 adipocytes, calcein-AM fluorescence, 48 h, basal, profiling panel (AID 1163); conditions: 3T3-L1 adipocytes viability, higher = more signal; also: test concentration not given here
[3] = compound effects on hepatocellular carcinoma cell viability – HepG2, calcein-AM fluorescence, 48 h, basal, profiling panel (AID 1164); conditions: higher = more signal; also: test concentration not given here
[4] = compound effects on multiple myeloma cell viability – MM1S, calcein-AM fluorescence, 48 h, basal, profiling panel (AID 1165); conditions: higher = more signal; also: test concentration not given here
[5] = calcein-AM signal in unstimulated myeloma cells – cell-based, calcein-AM fluorescence, 48 h, PK04 Diversity Set, profiling panel (AID 1166); conditions: RPMI8226 myeloma viability, higher = more signal;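 also: cells grown under basal conditions without added stimulus; test concentration not given here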
[6] = JC-1 mitochondrial signal, unstimulated HepG2 cells – cell-based, JC-1 fluorescence, 24 h, 100 nL compound, profiling panel (AID 1167); conditions: HepG2 mitochondrial potential, higher = more signal; also: test concentration not given here
[7] = JC-1 mitochondrial signal, unstimulated adipocytes – cell-based, JC-1 fluorescence, 3T3-L1 adipocytes, 24 h, 100 nL compound, profiling panel (AID 1168); conditions: JC-1 mitochondrial fluorescence, higher = more signal, called active from +8 up or from −8 down; also: test concentration not given here
[8] = JC-1 mitochondrial signal, unstimulated myeloma cells – cell-based, JC-1 fluorescence, RPMI8226, 24 h, 100 nL compound, profiling panel (AID 1169); conditions: JC-1 mitochondrial potential fluorescence, higher = more signal; also: test concentration not given here
[9] = JC-1 mitochondrial signal, unstimulated MM1S myeloma – cell-based, JC-1 fluorescence, 24 h, 100 nL compound, profiling panel (AID 1170); conditions: MM1S mitochondrial potential, higher = more signal; also: test concentration not given here
[10] = resazurin metabolic signal in A549 cells – cell-based, resazurin fluorescence, 24 h, PK04 Diversity Set, profiling panel (AID 1171); conditions: A549 viability, higher = more signal, called active from +8 up or from −8 down; also: test concentration not given here
[11] = resazurin metabolic signal in HepG2 cells – cell-based, resazurin fluorescence, 24 h, PK04 Diversity Set, profiling panel (AID 1172); conditions: HepG2 viability, higher = more signal; also: test concentration not given here
[12] = budding yeast growth changes without added modifier – OD600, strain BY4716, 24 h, basal condition, primary screen (AID 1173); conditions: S. cerevisiae BY4716 growth, OD600, 24 h; higher = more signal, called active from +8 up or from −8 down
[13] = viability profiling in MM1S myeloma cells – cell-based, resazurin fluorescence, basal, 24 h, PK04 Diversity Set, profiling panel (AID 1174); conditions: higher = more signal, called active from +8 up or from −8 down; also: test concentration not given here
[14] = target: Dihydroorotate dehydrogenase (quinone), mitochondrial (Plasmodium falciparum (isolate 3D7)) (UniProt Q08210); assay: inhibition of P. falciparum DHODH – biochemical, C-terminal His tag, absorbance 600 nm, primary screen (AID 1175); conditions: PfDHODH enzyme, DCIP absorbance 600 nm; higher = more signal, called active from +8 up or from −8 down;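 also: recombinant parasite enzyme with a five histidine tag at its C terminus; test concentration not given here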
Sequence of Dihydroorotate dehydrogenase (quinone), mitochondrial (Plasmodium falciparum (isolate 3D7)) (Q08210 whole entry, looked up): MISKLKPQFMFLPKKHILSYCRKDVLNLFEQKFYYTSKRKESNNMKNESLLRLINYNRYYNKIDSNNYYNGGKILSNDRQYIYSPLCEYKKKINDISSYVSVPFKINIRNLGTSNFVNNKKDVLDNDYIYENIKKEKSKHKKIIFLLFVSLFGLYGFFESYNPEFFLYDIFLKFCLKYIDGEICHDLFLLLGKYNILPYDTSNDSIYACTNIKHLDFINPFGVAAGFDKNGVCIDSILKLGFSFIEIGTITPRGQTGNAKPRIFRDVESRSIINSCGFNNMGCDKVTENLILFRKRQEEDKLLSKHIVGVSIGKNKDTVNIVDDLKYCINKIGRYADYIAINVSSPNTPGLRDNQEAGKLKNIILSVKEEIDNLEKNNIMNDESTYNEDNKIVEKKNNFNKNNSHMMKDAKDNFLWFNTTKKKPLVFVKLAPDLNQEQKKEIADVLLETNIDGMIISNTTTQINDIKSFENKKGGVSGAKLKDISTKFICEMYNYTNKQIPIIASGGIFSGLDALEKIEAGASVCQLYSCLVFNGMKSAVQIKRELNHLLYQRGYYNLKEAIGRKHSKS

[15] = inhibition of PAO1 biofilm formation – strain PAO1, LB-PBS medium, absorbance 600 nm, primary screen (AID 1176); also: test concentration not given here; conditions: P. aeruginosa PAO1 growth/biofilm, A600, 12 h; higher = more signal
[16] = growth modulation of vineyard yeast isolate – strain RM11-1a, OD600, basal, 24 h, primary screen (AID 1177);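 also: cultures grown under basal conditions with no added stressor; test concentration not given here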; conditions: S. cerevisiae RM11-1a growth, OD600, 24 h; higher = more signal, called active from +8 up or from −8 down
[17] = growth of efflux-deficient E. coli DRC39 – strain DRC39, OD650, 24 h, E. coli filamentation inducers, primary screen (AID 1178);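 also: growth measured as culture turbidity by optical density at 650 nm; test concentration not given here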; conditions: E. coli DRC39 acrAB, higher = more signal, called active from +8 up or from −8 down
[18] = growth of efflux-deficient E. coli DRC39 – strain DRC39, OD650, 48 h, E. coli filamentation inducers, primary screen (AID 1179);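 also: screen aims at cell division blockers that make cells filament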; conditions: E. coli DRC39 delta-acrAB growth, higher = more signal, called active from +8 up or from −8 down
[19] = viability profiling in RPMI8226 myeloma cells – cell-based, resazurin fluorescence, basal, 24 h, PK04 Diversity Set, profiling panel (AID 1180); conditions: higher = more signal;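 also: RPMI8826 multiple myeloma cell line at 5000 cells per well; test concentration not given here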
[20] = target: E3 ubiquitin-protein ligase XIAP (Homo sapiens) (UniProt P98170); assay: small molecules binding XIAP protein – biophysical, small-molecule microarray, fluorescence 635 nm, primary screen (AID 1181); conditions: higher = more signal;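 also: score merges 667 nm emission and signal to noise over triplicate slides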
Sequence of E3 ubiquitin-protein ligase XIAP (Homo sapiens) (P98170 whole entry, looked up): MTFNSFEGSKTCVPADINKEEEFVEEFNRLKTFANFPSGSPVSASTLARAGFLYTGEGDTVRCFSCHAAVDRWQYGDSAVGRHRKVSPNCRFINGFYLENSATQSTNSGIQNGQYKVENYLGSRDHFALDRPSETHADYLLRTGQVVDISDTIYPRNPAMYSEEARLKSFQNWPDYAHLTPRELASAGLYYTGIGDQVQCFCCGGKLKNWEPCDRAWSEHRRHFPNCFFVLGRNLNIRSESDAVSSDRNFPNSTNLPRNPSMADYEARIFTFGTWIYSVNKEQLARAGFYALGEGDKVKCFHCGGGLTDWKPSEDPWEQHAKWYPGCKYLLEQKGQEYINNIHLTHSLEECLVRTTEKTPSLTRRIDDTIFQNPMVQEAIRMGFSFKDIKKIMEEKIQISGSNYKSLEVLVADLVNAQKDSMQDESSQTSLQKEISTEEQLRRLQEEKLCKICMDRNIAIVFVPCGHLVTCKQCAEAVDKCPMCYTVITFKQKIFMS

Row | SMILES | z-score [1] | z-score [2] | z-score [3] | z-score [4] | z-score [5] | z-score [6] | z-score [7] | z-score [8] | z-score [9] | z-score [10] | z-score [11] | z-score [12] | z-score [13] | composite z-score [14] | z-score [15] | z-score [16] | z-score [17] | z-score [18] | z-score [19] | composite z-score [20]
1 | Cc1ccc(S(=O)(=O)N2CC(C(=O)O)=CCC2c2ccccc2)cc1 (stereo not given) | -0.901 | 0.324 | -0.772 | -0.249 | -1.19 | -0.644 | -2.04 (inactive) | -0.25 | 1.53 | -0.717 (inactive) | -1.31 | 0.558 (inactive) | -2.27 (inactive) | 0.154 (inactive) | 0.12 (inactive) | 0.437 (inactive) | -1.28 (inactive) | -1.15 (inactive) | -0.931 | 0.155
2 | CC1CC/C=C\[C@H]2OC34C=CCN(Cn5nnc6ccccc65)C(=O)[C@H]3N(CCCO)C(=O)[C@@H]4C2C(=O)O1 (stereo not given in full) | -0.677 | 1.5 | -0.501 | 0.159 | -0.894 | -0.0699 | -0.382 (inactive) | 0.0216 | 0.638 | 0.356 (inactive) | -0.0236 | 1.06 (inactive) | 0.502 (inactive) | 0.317 (inactive) | -0.221 (inactive) | 0.801 (inactive) | 0.0706 (inactive) | -0.0371 (inactive) | 0.623 | 0.244
3 | C=C(CCCC)/C(=C/C[C@H](OC(C)=O)c1ccc(CO)o1)c1cc(C(=O)OC)ccc1OC | -0.0865 | 1.03 | -0.888 | -2.21 | -2.15 | -0.854 | -0.356 (inactive) | 0.292 | 0.6 | -0.684 (inactive) | -0.577 | -0.31 (inactive) | -0.871 (inactive) | -2.01 (inactive) | 0.0842 (inactive) | 0.0837 (inactive) | -0.729 (inactive) | -0.776 (inactive) | -0.641 | -0.322
4 | CC1CC/C=C\[C@H]2OC34C=CCN(CCN5CCOCC5)C(=O)[C@H]3N(CCCCCO)C(=O)[C@@H]4C2C(=O)O1 (stereo not given in full) | -0.365 | 0.374 | 0.68 | 1.09 | 0.0186 | -0.461 | -0.189 (inactive) | -0.0345 | -0.107 | -0.19 (inactive) | -0.693 | -0.501 (inactive) | 0.183 (inactive) | 1.07 (inactive) | -0.456 (inactive) | 0.0357 (inactive) | 0.408 (inactive) | 0.45 (inactive) | -0.977 | 0.33
5 | CCCCN1CC=CC23O[C@@H]4C=CCCOC(=O)C4[C@H]2C(=O)N(CCCO)[C@@H]3C1=O (stereo not given in full) | 0.146 | 1.53 | -0.365 | 0.438 | -0.913 | -0.798 | -0.562 (inactive) | -0.781 | -0.148 | -0.834 (inactive) | -0.341 | -1.09 (inactive) | -0.404 (inactive) | -3.94 (inactive) | -0.565 (inactive) | 0.0943 (inactive) | -1.54 (inactive) | -1.34 (inactive) | -0.937 | 0.268
6 | C=CCNC(=O)[C@H]1[C@@H]2C(=O)O[C@@H](c3ccccc3)[C@@H](c3ccccc3)N2[C@@H](c2ccc(O)cc2)[C@]12C(=O)Nc1ccc(C#Cc3ccc(OC)cc3)cc12 | -1.06 | 0.205 | -1.78 | -2.37 | -4.35 | -0.385 | -0.0338 (inactive) | -1.22 | -0.614 | -0.989 (inactive) | -1.56 | 0.885 (inactive) | -1.57 (inactive) | -27 (active) | 0.971 (inactive) | 1.14 (inactive) | 0.461 (inactive) | 0.0221 (inactive) | -3.24 | -0.0022
7 | C#C[C@H](O[Si](C#CCCCCCC)(C(C)C)C(C)C)c1ccccc1 | 0.303 | 0.102 | -0.616 | 0.665 | 0.528 | 0.0244 | -0.324 (inactive) | 0.179 | -0.772 | 0.815 (inactive) | 0.465 | 0.0181 (inactive) | 0.221 (inactive) | -0.719 (inactive) | -0.984 (inactive) | -0.0669 (inactive) | 0.0687 (inactive) | 0.577 (inactive) | 0.783 | 0.0406
8 | [N-]=[N+]=NCc1ccccc1C[C@]1(C(=O)N2CCOCC2)N=C(c2ccc(OCCCO)cc2)O[C@H]1c1ccccc1 | -0.55 | -0.0649 | -1.56 | -2.06 | -4.4 | -0.155 | -0.296 (inactive) | -1.16 | -2.08 | -0.832 (inactive) | -0.552 | -0.34 (inactive) | -2.29 (inactive) | 1.44 (inactive) | -0.537 (inactive) | 0.328 (inactive) | 0.685 (inactive) | 0.694 (inactive) | -4.46 | -0.0884
9 | OCCCc1cc[n+](Cc2cccc(OC(F)(F)F)c2)cc1 | -0.0193 | 0.997 | -1.18 | 0.277 | -1.86 | 1.14 | -0.487 (inactive) | -0.0293 | -0.978 | 0.484 (inactive) | 0.887 | -1.08 (inactive) | 0.499 (inactive) | -3.59 (inactive) | 0.0898 (inactive) | 0.616 (inactive) | 0.453 (inactive) | 0.159 (inactive) | -0.326 | 0.337
